According to PubChem BioAssay (NCI):
About 79,000 compounds went through this panel and 15% of them were active in at least one assay; those are over-represented in the sample as a whole. A number with no mark means an inactive call. Calls of active or inactive are those of the source. No stated cut-off is given here; in the data, active means growth inhibition above about 70%; inactive means the rest.

Legend:
[1] = NCI Yeast Anticancer Drug Screen. Data for the rad50 strain (AID 155);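 further: 0% = growth of vehicle-only cultures of the same strain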; settings: S. cerevisiae rad50 strain growth inhibition, active compounds read high
Method in brief: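 Vehicle-treated cultures provide the reference for the growth inhibition reported for compound-exposed, repair-deficient yeast.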

[2] = NCI Yeast Anticancer Drug Screen. Data for the mec2-1 strain (AID 157); settings: S. cerevisiae mec2-1 strain, active compounds read high
Method in brief: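 Using mec2-1 yeast: add compound, measure growth, express inhibition versus vehicle-treated cultures.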

[3] = NCI Yeast Anticancer Drug Screen. Data for the sgs1 mgt1 strain (AID 161);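 further: 0% = growth of cultures given vehicle only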; settings: S. cerevisiae sgs1 mgt1 strain, active compounds read high
Method in brief: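 Growth of a repair-deficient yeast mutant was monitored after compound treatment and expressed as inhibition relative to vehicle-treated cultures.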

[4] = NCI Yeast Anticancer Drug Screen. Data for the cln2 rad14 strain (AID 165);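 further: 0% = growth equal to vehicle treated cultures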; settings: S. cerevisiae cln2 rad14 strain, active compounds read high
Method in brief: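 Yeast strain cln2 rad14, bearing defects in cell cycle control and DNA repair, serves as the test system; values reflect growth inhibition compared with vehicle.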

[5] = NCI Yeast Anticancer Drug Screen. Data for the bub3 strain (AID 167); settings: S. cerevisiae bub3 mutant strain, active compounds read high
Method in brief: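 Mutant yeast screening strain plus compound; vehicle-treated cultures serve as the 0% inhibition reference.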

[6] = NCI Yeast Anticancer Drug Screen. Data for the mlh1 rad18 strain (AID 175); settings: S. cerevisiae mlh1 rad18 strain growth inhibition, active compounds read high
Method in brief: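 Steps: expose repair-defective yeast to compound; measure growth; express inhibition against vehicle-treated controls.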

[7] = at 5.0 µM (retest, dose inferred, filed as 0.5)
[8] = at 50.0 µM (retest, dose inferred, filed as 5.0)

Structure (SMILES) | growth inhibition [1, 7] [%] | growth inhibition [1, 8] | growth inhibition ([1]; at 50.0 µM) | growth inhibition [2, 7] [%] | growth inhibition [2, 8] | growth inhibition ([2]; at 50.0 µM) | growth inhibition [3, 7] [%] | growth inhibition [3, 8] | growth inhibition ([3]; at 50.0 µM) | growth inhibition [4, 7] [%] | growth inhibition [4, 8] | growth inhibition ([4]; at 50.0 µM) | growth inhibition [5, 7] [%] | growth inhibition [5, 8] | growth inhibition ([5]; at 50.0 µM) | growth inhibition [6, 7] [%] | growth inhibition [6, 8] | growth inhibition ([6]; at 50.0 µM)
CC(CC(C)[C@H]1CCC2[C@H]3C(CC[C@@]21C)[C@@]1(C)CCC(O)C[C@H]1C[C@@H]3O)C(=O)O (some centres not stated) | 10 | 97% (active) | 98.4% (active) | -7 | 98% (active) | 97.5% (active) | -4 | 97% (active) | 98.7% (active) | -4 | 99% (active) | 97.1% (active) | -20 | 98% (active) | 99% (active) | 14 | 98% (active) | 98.2% (active)
O=C(Nc1ccccc1)O/N=C1/CCCC/C1=C\c1ccccc1 | 26 | 77% (active) | 88.4% (active) | 41 | 85% (active) | 90.1% (active) | 57 | 86% (active) | 88.3% (active) | 65 | 85% (active) | 84.4% (active) | 54 | 87% (active) | 81.6% (active) | 35 | 88% (active) | 84.1% (active)
Nc1ncnc2nc(SCCO)[nH]c12 | -1 | -2% | 9.4% | 4 | 0% | -4.9% | -1 | -4% | 12.9% | 0 | -5% | 31.4% | 3 | -2% | 9.15% | -2 | -3% | 39.1%
CCOC(=O)c1ccc(C(C)C)cc1 | 3 | 96% (active) | 40.5% | 3 | 100% (active) | 79.6% (active) | 3 | 94% (active) | 55.5% | -1 | 97% (active) | 21.6% | 4 | 99% (active) | 84.3% (active) | 4 | 96% (active) | 62.1%
COC(=O)C1C(c2ccccc2)=N[C@@H](c2ccccc2)[C@H]1C(=O)OC (some centres not stated) | 2 | -3% | 17.4% | 3 | -2% | -2.15% | 9 | 3% | 17.1% | 6 | 7% | 23.2% | 6 | 32% | 3.55% | 1 | 0% | 76.7% (active)
COc1ccc(CSC(=S)Nc2ccc(SC)c(Cl)c2)cc1 | 50 | 90% (active) | 96.4% (active) | 23 | 96% (active) | 98.1% (active) | 62 | 94% (active) | 97% (active) | -10 | 88% (active) | 94.5% (active) | 16 | 97% (active) | 97% (active) | 65 | 94% (active) | 97.9% (active)
COc1cc2c(cc1O)C(O)CCCC2 (configuration not stated) | -146 | -152% | 6.6% | -45 | -55% | -14.6% | -62 | -32% | 41.8% | -52 | -61% | -4.15% | -64 | -75% | -6.4% | -147 | -108% | 12.3%
CC(C)(C)N1OC2(c3ccccc3)OC3N(C(C)(C)C)OC4(c5ccccc5)OC1C2(c1ccccc1)C34c1ccccc1 (configuration not stated) | -4 | 99% (active) | 93.7% (active) | -2 | 100% (active) | 97.9% (active) | -5 | 99% (active) | 72% (active) | 4 | 99% (active) | 98% (active) | 1 | 99% (active) | 99.2% (active) | 0 | 99% (active) | 96% (active)
CCS(=O)(=O)C(C(O)C(O)C(O)C(O)CO)S(=O)(=O)CC (configuration not stated) | -3 | -6% | 16.2% | -2 | -6% | 8.95% | -2 | -2% | 7.25% | 0 | -10% | 43.5% | 0 | 4% | -2% | -4 | -10% | -7.05%
